# MazF activator – activators of E. coli MazEF toxin-antitoxin RNase, primary screen, biochemical, fluorescence, uHTS; Endoribonuclease toxin MazF (Escherichia coli (strain K12)), P0AE70; FAM/BHQ RNA-DNA oligo cleavage fluorescence, 5 h; activation, % at 20 µM; actives 0.32% (n = 350,000); in the data active means activation above about 50%
# Target sequence (P0AE70 whole entry, looked up): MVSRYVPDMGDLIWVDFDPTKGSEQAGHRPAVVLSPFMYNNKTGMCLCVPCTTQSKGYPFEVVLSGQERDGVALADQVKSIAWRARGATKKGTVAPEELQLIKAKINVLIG
# SSB-PriA inh – inhibitors of Klebsiella pneumoniae PriA binding to SSB C-terminal tail, primary screen, biochemical, AlphaScreen | actives 0.6% (n = 430,000) | inhibition, % at 33 µM | PriA–SSB C-terminal tail interaction (Klebsiella pneumoniae) | AlphaScreen SSBct-PriA binding, biotinylated peptide; in the data active means inhibition mostly above about 37%, no sharp cut-off; inactive means mostly below about 20%;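 further: plate controls were negative control peptide for no effect and reference peptide for full effect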
# PrP 5UTR inh – inhibition of PrP 5' UTR reporter expression; cell-based PrP 5' UTR mRNA reporter, plate reader; inhibition, % (test concentration not listed); actives 0.35% (n = 340,000); AID 488862, 2010; in the data active means inhibition above about 52%; further: 0 = median of the neutral control wells
# PrPC TRFRET – inhibitors of human cell surface prion protein PrPC, primary screen, cell-based, TR-FRET; TR-FRET read-out; actives 0.43% (n = 370,000); AID 720596, 2013; Major prion protein (Homo sapiens), P04156; inhibition, % at 13.8 µM; in the data active means inhibition above about 24%; further: 0% = median of the test wells and 100% = reference compound wells
# PfHsp40 rescue – rescue of yeast from PfHsp40 toxicity, primary screen, S. cerevisiae, ATP luminescence; S. cerevisiae expressing PfHsp40, growth rescue; growth rescue, % at 12.5 µM; actives 0.68% (n = 340,000); in the data active means growth rescue above about 28%, passing the limit was not always enough; inconclusive means no clear call, values can overlap the other calls;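 further: yeast W303a lacking pdr1 and pdr3 grown in galactose medium; growth measured after three days at 30 °C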
# PrP UTR cherry – prion 5' UTR mRNA inhibition, cherry-pick retest; shares compounds with PrP 5UTR inh; cell-based prion protein 5' UTR reporter, plate reader; inhibition, % at 2.5 µM; actives 48% (n = 1,100); AID 504592, 2011; in the data active means inhibition above about 54%; inconclusive means no clear call, values can overlap the other calls
# An asterisk follows results filed as active; ? = inconclusive; / = no result shown; ! = a repeat was not active. A selection: hits, their analogues and other compounds. The true share with any hit is near 1.8%.
SMILES,MazF activator,SSB-PriA inh,PrP 5UTR inh,PrPC TRFRET,PfHsp40 rescue,PrP UTR cherry
CN1CCN(CC(=O)Nc2cccc(S(=O)(=O)N(C)c3ccccc3)c2)CC1,-5,-3,91*,1,-1,0
O=C(Nc1cc2ccccc2oc1=O)c1ccccc1,9,-29,57*,-12,-1,63*
Oc1cccc(C=NNc2ccccn2)c1,8,3,-13,6,-1,/
COc1ccc(CNC(=O)COC(=O)c2cnccn2)cc1,-13,-19,-22,-7,0,/
C[C@H](CO)N1C[C@H](C)[C@@H](CN(C)C(=O)Nc2ccccc2)Oc2c(NC(=O)c3ccncc3)cccc2C1=O,4,-1,62*,-4,1,-25
CC(C)c1ccc(/C=N/Nc2ccc(C(=O)O)cc2)cc1,3,/,63*,13,0,39
COc1c(C)cnc2c1c(=O)n(CC#N)c(=O)n2C,/,-3,/,/,/,/
Cc1ccc(-c2noc(CCC(=O)Nc3ccc4c(c3)OCO4)n2)cc1,-7,-10,60*,11,-1,-15
CCOC(=O)C(C)Oc1cccc2c(=O)n(CC(=O)NCc3ccc(F)cc3)ccc12 (centres undefined),5,-7,79*,-2,-1,91*
CN(C)CCNCCCNc1c2ccccc2nc2cccc([N+](=O)[O-])c12,-4,-13,95*,-13,-1,98*
COCc1nnc(NS(=O)(=O)c2ccc(OC)cc2)s1,8,-8,62*,-1,0,-22
CCc1ccn2cc(-c3cc(-c4ccccc4)no3)nc2c1,-10,-2,71*,16,12,82*
Cc1ccc(Nc2c([N+](=O)[O-])c(=O)oc3ccccc23)cc1,9,12,-1,-11,3,/
COc1ccc(CCNCCC(c2ccccc2)c2ccccc2)cc1OC,10,/,/,-8,/,/
CC(C)Nc1nnc(SCC(=O)c2c(N)n(Cc3ccccc3)c(=O)n(C)c2=O)s1,-1,-14,60*,-5,0,-7
Cc1ccc(S(=O)(=O)Nc2c(S(=O)(=O)c3ccccc3)c3nc4ccccc4nc3n2CCc2ccccc2)cc1,/,45,/,/,/,/
COc1cc(-c2[nH]ncc2CN2CCSCC2)cc(OC)c1OC,4,1,-15,5,0,/
CC(=O)NCC1CCN(c2cnccn2)CC1,/,-9,/,/,/,/
Cc1[nH]c2ccccc2c1C(=O)CSc1nccc(=O)[nH]1,-2,2,-26,2,0,/
CC(=NO)C(C)(C)Nc1ccc(Br)cc1,/,1,/,/,/,/
O=C(NC1CCCCC1)N1CCN(c2ccccc2)CC1,7,-2,67*,1,-1,-36
CN1CCN(c2ccc(NC(=O)Oc3ccccc3)cc2)CC1,1,5,1,-6,0,/
Cc1ccc(/C=N/Nc2ccc(C(=O)O)cc2)s1,-30,/,63*,-3,123*,53*
CCOC(=O)C(=CNCC(=O)O)C(=O)OCC,0,-8,-11,4,0,/
Cc1ccccc1N(CC(=O)NCc1ccc2c(c1)OCO2)C(=O)CCC(=O)Nc1ccccn1,0,0,-4,-5,0,/
SMILES,MazF activator,SSB-PriA inh,PrP 5UTR inh,PrPC TRFRET,PfHsp40 rescue,PrP UTR cherry
COC(=O)c1ccc(COc2ccccc2/C=N/Nc2cccc(C(=O)O)c2)cc1,-1,/,77*,1,0,-34
Clc1cccc(-c2ccc(-c3nc4ccccn4c3NCc3ccccc3)cc2)c1,-2,-7,-63,10,10,/
N#CCC(=O)Nc1ccc(C(=O)OCC(=O)N2CCCC2=O)cc1,1,4,-1,-3,0,/
Cc1nc(N2CCN(Cc3ccc(Cl)cc3)CC2)c2oc3ccccc3c2n1,11,0,0,-1,1,/
CCOC(=O)c1cnn(-c2ccccc2)c1NC(=O)CN1CCOCC1,2,-4,74*,4,0,-50
COc1ccc(C(=O)NCc2nnc(SC)n2Cc2ccccc2)cc1,-7,5,54*,5,1,8
CN(c1ccc(C(=O)NCc2cccnc2)cc1)S(=O)(=O)c1ccc(Cl)cc1,5,9,-8,10,1,/
O=C(O)[C@H]1CCCC[C@H]1C(=O)Nc1ccc(S(=O)(=O)N2CCCCC2)cc1,1,-4,-19,-2,0,/
CCCS(=O)(=O)N1CCCC(C(=O)NC2CCCC(C)C2C)C1 (centres undefined),-6,-12,86*,2,-1,-13
COc1cc(C(=O)N2CCN(c3cc(Cl)ccc3Cl)CC2)cc(OC)c1OC,-13,-11,56*,2,-2,88*
CCOC(=O)C(C)Oc1cccc2c(=O)n(CC(=O)NCc3ccccc3)ccc12 (centres undefined),0,-13,75*,10,-2,88*
CC(=O)N/C(=C\c1ccccc1)C(=O)OCc1ccccc1,3,4,72*,-3,-1,-22
O=C(NCCCNCc1ccccc1)c1ccccn1,0,-3,62*!,-10,0,-7
Cc1cccnc1Nc1nc(-c2ccccc2)cs1,2,-5,-84,9,1,/
CCOC(=O)N1CCC(Nc2c(-c3ccc(C)c(C)c3)c(=O)c2=O)CC1,0,-11,73*,-10,-1,-8
COc1ccc(-c2nsc3c(N4CCCCC4C)ncnc23)cc1 (centres undefined),-4,-20,87*,5,2,83*
Cc1ccc(Nc2nc(-c3c(C)nc4ccccn34)cs2)cc1,8,1,59*,39*,0,83*
O=[N+]([O-])c1nn(-c2ccc3c(c2)OCCO3)n(O)c1=Nc1ccccc1,-2,21,81*,-41,0,78*
CCOc1cc(/C=N/Nc2cccc(C(=O)O)c2)ccc1OC(=O)c1ccccc1,1,/,71*,15,1,?
COc1ccccc1NC(=S)N(Cc1ccccc1)Cc1cccs1,-18,-18,67*,-5,0,-24
COc1cccc(Cn2cnc3c(NS(=O)(=O)c4cc(Cl)ccc4Cl)c(C)c(C)cc32)c1,-3,-3,-8,0,1,/
CCCCOc1ccc(C(=O)NC2CCCCN(Cc3ccc(C)cc3)C2=O)cc1 (centres undefined),/,/,/,2,/,/
COC(=O)C(C)N(c1ccc(C)cc1)S(=O)(=O)c1c(C)[nH]c(=O)[nH]c1=O (centres undefined),-3,-5,-2,1,0,/

# Screens as filed in PubChem.
